Gal4-VP16 FLuc: VP16 counterscreen qHTS for inhibitors of ROR gamma transcriptional activity. Drosophila S2 Gal4-VP16 UAS-luciferase, luminescence, 20 h. 310,000 tested, 3.5% active. Potency, µM (doses to about 53.6 µM), for inactives: at the top dose activity, negative = inhibition, hits mostly inhibitors;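 further: Gal4-VP16 expression switched on by copper sulfate through the metallothionein promoter; potency means the concentration at half of the fitted maximal effect; nearly all actives have a fitted effect of over 50% in size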
ELG1 DNA repair: qHTS screen for small molecules that inhibit ELG1-dependent DNA repair in human embryonic kidney (HEK293T) cells expressing luciferase-tagged ELG1 | HEK293T ELG1-luciferase reporter, luminescence, 16 h; DNA damage induced by 5-fluorouridine | Potency, µM (series often up to 46.1 µM), for the others: top-dose activity change, negative = inhibition, usual class: inhibitors | 330,000 tested, 2.3% active | AID 504467, 2011; further: potency means the concentration at half of the fitted maximal effect; nearly all actives have a fitted effect of over 55% in size
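Reporter activity after DNA damage by 5-fluorouridine is monitored. Compound-treated cells incubate 16 hr at 37 °C, then ONE-Glo is added for 30 min before luminescence reading.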
RORgamma inh: qHTS for inhibitors of ROR gamma transcriptional activity; Potency, µM (series often up to 53.6 µM), for inactives: top-dose activity change, negative = inhibition, actives largely listed as inhibitors; Drosophila S2 Gal4-RORgamma UAS-luciferase reporter, 20 h; Nuclear receptor ROR-gamma (Mus musculus), P51450; 310,000 tested, 5.4% active; AID 2551, 2010; further: potency means the concentration at half of the fitted maximal effect; nearly all actives have a fitted effect of over 60% in size
Target sequence (P51450 whole entry, looked up, the tested form may be a part): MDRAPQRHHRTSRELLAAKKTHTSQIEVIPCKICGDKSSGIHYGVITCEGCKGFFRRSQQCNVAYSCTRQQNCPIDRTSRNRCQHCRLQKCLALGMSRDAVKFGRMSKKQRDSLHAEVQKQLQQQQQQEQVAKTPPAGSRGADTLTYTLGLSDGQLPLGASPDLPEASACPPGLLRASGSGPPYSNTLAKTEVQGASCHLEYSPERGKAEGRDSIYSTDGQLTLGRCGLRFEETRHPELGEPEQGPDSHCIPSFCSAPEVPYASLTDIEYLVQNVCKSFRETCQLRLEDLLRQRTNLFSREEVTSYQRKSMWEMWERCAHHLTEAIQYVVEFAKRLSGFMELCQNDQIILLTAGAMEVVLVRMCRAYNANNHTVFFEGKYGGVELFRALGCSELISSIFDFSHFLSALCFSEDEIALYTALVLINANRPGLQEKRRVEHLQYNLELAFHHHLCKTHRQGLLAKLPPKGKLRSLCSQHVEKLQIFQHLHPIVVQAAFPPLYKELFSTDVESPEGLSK
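Drosophila S2 cells stably expressing Gal4-DBD/mouse RORγ fusion under metallothionein promoter plus UAS-luciferase; compound 1 h, then 700 uM CuSO4 induction for 20 h at ambient temperature; inhibition read as reduced luminescence.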
IL-1B inflam inh: qHTS for Inhibitors of Inflammasome Signaling: IL-1-beta AlphaLISA Primary Screen. THP-1 LPS/ATP IL-1B secretion, AlphaLISA, 16 h; stronger effect = lower value. activity change, % at 57.5 µM. 360,000 tested, 4.7% active; in the data active means activity change below about -50%; inconclusive means mostly about -30% to -49%
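Secreted IL-1B measured by AlphaLISA bead assay after 16 h compound exposure of THP-1 cells; compounds (final up to 57.5 uM) added 1 h before LPS (250 ng/mL) and ATP (1.25 mM) stimulation; lower signal means less secretion.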
DT40 TDP1 no CPT: qHTS for Inhibitors of human tyrosyl-DNA phosphodiesterase 1 (TDP1): qHTS in cells in absence of CPT | 420,000 tested, 15% active | AID 686978, 2013 | Potency, µM (series often up to 46.2 µM), for inactives: at the highest dose activity change, negative = growth inhibition, hits mostly inhibitors | DT40 Tdp1-/- hTDP1 cells, no CPT, ATP luminescence, 48 h; further: potency means the concentration at half of the fitted maximal effect; nearly all actives have a fitted effect of over 55% in size
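Readout: luminescence from CellTiter-Glo after 30 min in the dark at RT. Cells: DT40 Tdp1-/- with stable hTDP1, 400/well. Exposure: compounds alone, ≥48 hr, 37 °C.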
TDP1 cell CPT: qHTS for Inhibitors of human tyrosyl-DNA phosphodiesterase 1 (TDP1): qHTS in cells in presence of CPT. chicken DT40 Tdp1-/-;hTDP1 cells + 20 nM CPT, ATP luminescence, 48 h. Potency, µM (top dose mostly 46.2 µM), for inactives: at the highest dose activity change, negative = growth inhibition, actives largely listed as inhibitors. 420,000 tested, 12% active. AID 686979, 2013; further: potency means the concentration at half of the fitted maximal effect; nearly all actives have a fitted effect of over 55% in size
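Cell growth measured by CellTiter-Glo luminescence after a minimum 48 h, 37 C compound exposure with 20 nM CPT in Tdp1-knockout DT40 cells stably expressing hTDP1, seeded 400/well; qHTS titration format.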
An asterisk follows results filed as active; ? = inconclusive; . = not tested or not shown; [ ] = remark or other dose. Rows were chosen to be rich in hits. Some 21% of all compounds tested hit in one or more screens of this group. Unless noted, the call rests on the fitted dose curve; in most records, active means well fitted curve in the direction sought with a large enough effect; inconclusive means small, poorly fitted or top-dose-only effect, or another doubt; inactive means no such curve, though single readings can be large; an effect the other way counts as inactive or inconclusive. On the % scale 0 is the no-effect control and ±100 the full control effect.

SMILES	Gal4-VP16 FLuc	ELG1 DNA repair	RORgamma inh	IL-1B inflam inh	DT40 TDP1 no CPT	TDP1 cell CPT
CN(C)S(=O)(=O)c1cccc(NC(=O)c2ccc(COc3ccccc3)cc2)c1	6.3µM*	12µM*	-44%	-73*	6.5µM*	18µM*
Cc1csc(NC(=O)CSc2nnc3c4ccccc4nc(C(C)(C)C)n23)n1	-22%	?	-29%	30	5.8µM*	4.6µM*
Cc1c(Cl)cccc1NC(=O)C1CC(=O)N(C2CCCC2)C1 (configuration not stated)	.	.	.	-58*	-7%	0%
Cc1c(NC(=O)Nc2ccc(Cl)c(C(F)(F)F)c2)c(=O)n(-c2ccccc2)n1C	.	.	.	.	-21%	-25%
COc1ccc(-c2sc(Nc3ccccc3)n[n+]2-c2ccc(F)cc2)c(OC)c1OC	-4%	7%	-2%	-13	13µM*	?
Cc1ccc(CS(=O)(=O)c2cn(CC(=O)Nc3ccon3)c3ccccc23)cc1	.	7%	.	-18	?	15%
COc1ccc(-c2c(Sc3ccccc3)c3cc(-c4ccc5c(c4)OCO5)ccc3n2C)cc1	.	.	.	33	?	-10%
O=C1/C(=C/c2cccnc2)SC(=S)N1Cc1ccco1	.	.	.	-97*	21µM*	23µM*
O=C(NCc1ccccc1)[C@]1(C(F)(F)F)C[C@H](CCCO)CCCO1	-6%	.	22%	.	.	.
O=C(NCc1ccccc1)c1onc(CS(=O)(=O)c2ccccn2)c1C(=O)NCc1ccccc1	.	?	.	-15	?	?
Cn1cnc([N+](=O)[O-])c1Nc1cccc(O)c1	-3%	2%	-8%	2	3%	5%
Cc1cccc(NC(=O)c2sc3nc4c(cc3c2N)CCCCCC4)c1C	.	.	.	.	0.65µM*	1.5µM*
Cc1ccc(/C=C/C(=O)N2CC(C)CC(C)C2)o1 (configuration not stated)	-10%	1%	21%	?	3.3µM*	1.5µM*
CCCCCCCCN1C(=O)[C@H](CC(=O)NCc2ccc(OC)c(OC)c2)C[C@@]2(C(=O)OC)CCCCC=C12	.	.	.	-58*	21µM*	?
CCOc1ccc(-c2nc(CSCC(=O)NC3CCN(Cc4ccccc4)CC3)c(C)o2)cc1	.	.	.	-21	?	23µM*
Cc1ccnc(NC(=O)CNC(=O)c2ccco2)c1	.	?	.	-2	5%	0%
CC1(C(=O)Nc2cccc3c2CCCC3)CCN1C(=O)CCC1CCCC1 (configuration not stated)	.	.	.	15	?	21µM*
O=C1C(=Cc2cn(-c3ccccc3)nc2-c2ccc(OCc3ccccc3)cc2)SC(=S)N1CCS(=O)(=O)O	.	.	.	34	?	29µM*
CC1(C)CC(NC(=O)C2CCC(=O)N(C3CC3)C2)CC(C)(C)C1 (configuration not stated)	-7%	8%	-16%	18	-16%	5%
Cc1ccc(NCC(=O)Nc2ccc(F)c(Cl)c2)cc1S(=O)(=O)N1CCOCC1	.	.	.	-17	21µM*	?
COc1ccccc1CNC(=O)C1(C)CCN1C(=O)C1(c2ccccc2)CC1 (configuration not stated)	.	.	.	-26	26µM*	16µM*
CCOc1ccc(NC(=O)CC2C(=O)N(c3ccccc3)C(=O)N2C2CCCC2)cc1 (configuration not stated)	.	.	.	.	-11%	?
CC1=C(C(=O)Nc2cccc(C(F)(F)F)c2)C(c2ccccc2)n2ncnc2N1 (configuration not stated)	.	.	.	.	-17%	-30%
COc1ccc(CNC(=O)c2cnc(N3CCCC3)nc2C)cc1	.	.	.	.	-15%	13%
O=C(NC(=S)Nc1nc(-c2ccc(Br)cc2)cs1)c1cccnc1	?	?	1.1µM*	4	-15%	-16%
SMILES	Gal4-VP16 FLuc	ELG1 DNA repair	RORgamma inh	IL-1B inflam inh	DT40 TDP1 no CPT	TDP1 cell CPT
Cc1ccc(C(=O)c2sc3c(c2N)c(=O)[nH]c(=O)n3CCc2ccccc2)cc1	-8%	-29%	-1%	27	16µM*	16µM*
CCOc1ccc(NC(=O)Cn2nc(CC)n3c(cc4sccc43)c2=O)cc1	.	.	.	.	-20%	2%
COc1ccc(NC(=O)Nc2cc(C(=O)NCc3ccc(C)cc3)ccc2N2CCCC2)cc1	.	.	.	.	-9%	-10%
COc1ccc2[nH]c3c(c2c1)CCN1C(=O)N([C@@H](C)C(=O)NC2CCCC2)C(=O)[C@]31C	13%	?	24%	-8	?	12µM*
CCN1CCCC1CNC(=O)c1ccc(Sc2ccccc2Cl)c([N+](=O)[O-])c1 (configuration not stated)	1%[10 µM]	5%	?	-50*	?	?
CCOC(=O)c1cccc(NC(=O)C2CCN(S(=O)(=O)c3c(C)noc3/C=C/c3ccc(C)cc3)CC2)c1	.	.	.	.	12µM*	21µM*
CCOc1ccc(-c2cnc3n2CCC3)cc1	-27%	25%	16µM*	-20	?	?
CCN(CC)CCNC(=O)c1ccc(NC(=O)c2ccc(COc3ccccc3)cc2)cc1	-2%	?	22%	-20	-5%	23µM*
Cc1nn(C)c2c1c(C(F)(F)F)cc(=O)n2C(C)C(=O)Nc1ccccc1F (configuration not stated)	.	.	.	.	-26%	?
CCC(C(=O)NC1CCCC1)n1c(C2CCCC2)nc2ccccc21 (configuration not stated)	.	.	.	-25	?	-25%
Cc1ccc(Cl)cc1-c1cc(C(=O)NCc2ccc(C(F)(F)F)cc2)[nH]n1	.	.	.	0	16µM*	21µM*
CC(=O)c1cccc(Nc2cc(C)nc3ccc(C)cc23)c1	?	?	3%	-6	?	?
CC(C)N(Cc1ccccc1)C(=O)c1ccc2nsnc2c1	-7%	12%	23%	0	21µM*	?
CCOC(=O)c1c(NC(=O)c2c(C(=O)O)cccc2[N+](=O)[O-])sc2c1CCCC2	-5%	-9%	15%	-10	?	?
CCOC(=O)Nc1ccc2c(c1)N(C(=O)N(C)C)c1ccccc1CC2	9%	-10%	42%	0	29µM*	?

Assay outcomes as filed in PubChem BioAssay.
